Experimental data: PubChem BioAssay (NCATS)
Results filed as inconclusive are left out. Activity calls are given as the source filed them. Calls follow the shape of the dose curve; as a rule, active = well fitted cell-killing curve with a large enough effect; inconclusive = small, poorly fitted or top-dose-only effect, or effect the other way; inactive = flat fitted curve, though single readings scatter.

Legend:
Test in all cases: Primary qHTS to identify gynecologic anti-cancer compounds using libraries of approved drugs and bioactive compounds (AID 1345084); also: nearly all actives have a fitted effect of over 55% in size
C33A = details: Gynecologic cancer cell panel viability, ATPlite luminescence, 48 h; series mostly up to 57.5 µM
Method in brief: (§1)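 Cells, 1,000 per well, were allowed to settle for 16 h at 37 C before compound addition. Five concentrations were tested for 48 h, and viability was read by ATPlite luminescence after 15 min at room temperature.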

CAOV3 = details: Gynecologic cancer cell panel viability, ATPlite luminescence, 48 h; series mostly up to 57.5 µM
Method in brief: as §1

CASKI = details: Gynecologic cancer cell panel viability, ATPlite luminescence, 48 h; series mostly up to 57.5 µM
Method in brief: as §1

Es-2 = details: Gynecologic cancer cell panel viability, ATPlite luminescence, 48 h; series mostly up to 57.5 µM
Method in brief: as §1

HeLa = details: Gynecologic cancer cell panel viability, ATPlite luminescence, 48 h; series mostly up to 57.5 µM
Method in brief: as §1

Hek293T = details: Gynecologic cancer cell panel viability, ATPlite luminescence, 48 h, control line for the selectivity index; series mostly up to 57.5 µM
Method in brief: as §1

JEG-3 = details: Gynecologic cancer cell panel viability, ATPlite luminescence, 48 h; series mostly up to 57.5 µM
Method in brief: as §1

OV90 = details: Gynecologic cancer cell panel viability, ATPlite luminescence, 48 h; series mostly up to 57.5 µM
Method in brief: as §1

PA-1 = details: Gynecologic cancer cell panel viability, ATPlite luminescence, 48 h; series mostly up to 57.5 µM
Method in brief: as §1

SKOV3 = details: Gynecologic cancer cell panel viability, ATPlite luminescence, 48 h; series mostly up to 57.5 µM
Method in brief: as §1

Tov-21-G = details: Gynecologic cancer cell panel viability, ATPlite luminescence, 48 h; series mostly up to 57.5 µM
Method in brief: as §1

Tov112D = details: Gynecologic cancer cell panel viability, ATPlite luminescence, 48 h; series mostly up to 57.5 µM
Method in brief: as §1
% is scaled to controls: 0 for no effect and ±100 for the full control effect.

COc1cc(Br)c(S(=O)(=O)Nc2ccc(C(F)(F)F)c(O[C@@H]3CCN(C)C3)c2)cc1OC
inactive: Potency (C33A) | Potency (CAOV3) | Potency (CASKI) | Potency (Es-2) | Potency (HeLa) | Potency (Hek293T) | Potency (JEG-3) | Potency (OV90) | Potency (PA-1) | Potency (SKOV3) | Potency (Tov-21-G) | Potency (Tov112D)

C[C@H]1C(=O)N2c3ccccc3[C@@]3(O)C[C@@H]4C(=O)N[C@](C)(c5nc6ccccc6c(=O)n54)N1[C@@H]23
inactive: Potency (C33A) | Potency (CAOV3) | Potency (CASKI) | Potency (Es-2) | Potency (HeLa) | Potency (Hek293T) | Potency (JEG-3) | Potency (OV90) | Potency (PA-1) | Potency (SKOV3) | Potency (Tov-21-G) | Potency (Tov112D)

CC(=O)N[C@@H](CCCCN)C(=O)N(C)[C@@H](CC(C)C)C(=O)N[C@H](C(=O)N(C)[C@@H](Cc1ccccc1)C(=O)N[C@H](Cc1ccccc1)C(N)=O)C(C)C
inactive: activity change, negative = cytotoxicity (C33A) 18.7% [at 6.55 µM] | activity change, negative = cytotoxicity (CAOV3) 6.22% [at 6.55 µM] | activity change, negative = cytotoxicity (CASKI) 2.04% [at 6.55 µM] | activity change, negative = cytotoxicity (Es-2) -0.643% [at 6.55 µM] | activity change, negative = cytotoxicity (HeLa) 16.5% [at 6.55 µM] | activity change, negative = cytotoxicity (Hek293T) 8.12% [at 6.55 µM] | activity change, negative = cytotoxicity (JEG-3) -0.179% [at 6.55 µM] | activity change, negative = cytotoxicity (OV90) -1.74% [at 6.55 µM] | activity change, negative = cytotoxicity (PA-1) 7.96% [at 6.55 µM] | activity change, negative = cytotoxicity (SKOV3) 0% [at 6.55 µM] | activity change, negative = cytotoxicity (Tov-21-G) 3.25% [at 6.55 µM] | activity change, negative = cytotoxicity (Tov112D) 6.63% [at 6.55 µM]

C=C1CCC2C(C)(C(=O)O)CCCC2(C)C1CCC(C)CC(=O)O (stereo unspecified)
inactive: Potency (C33A) | Potency (CAOV3) | Potency (CASKI) | Potency (Es-2) | Potency (HeLa) | Potency (Hek293T) | Potency (JEG-3) | Potency (OV90) | Potency (PA-1) | Potency (SKOV3) | Potency (Tov-21-G) | Potency (Tov112D)

C=C1C(=O)OC2CC(C)=C(C(C)CCCO)C(O)C12 (stereo unspecified)
inactive: Potency (C33A) | Potency (CAOV3) | Potency (CASKI) | Potency (Es-2) | Potency (HeLa) | Potency (Hek293T) | Potency (JEG-3) | Potency (OV90) | Potency (PA-1) | Potency (SKOV3) | Potency (Tov-21-G) | Potency (Tov112D)

Cn1ncnc1COc1nn2c(-c3cc(F)ccc3F)nnc2cc1C(C)(C)C
inactive: Potency (C33A) | Potency (CAOV3) | Potency (CASKI) | Potency (Es-2) | Potency (HeLa) | Potency (Hek293T) | Potency (JEG-3) | Potency (OV90) | Potency (PA-1) | Potency (SKOV3) | Potency (Tov-21-G) | Potency (Tov112D)

Cn1nc(C(C)(C)C)cc1C(=O)NC(Cc1cccc(Cl)c1)C(=O)NCC#N (stereo unspecified)
inactive: Potency (C33A) | Potency (CAOV3) | Potency (CASKI) | Potency (Es-2) | Potency (HeLa) | Potency (Hek293T) | Potency (JEG-3) | Potency (OV90) | Potency (PA-1) | Potency (SKOV3) | Potency (Tov-21-G) | Potency (Tov112D)

O=C(O)c1ccc(OC2OC(CO)C(O)C(O)C2O)cc1 (stereo unspecified)
inactive: Potency (C33A) | Potency (CAOV3) | Potency (CASKI) | Potency (Es-2) | Potency (HeLa) | Potency (Hek293T) | Potency (JEG-3) | Potency (OV90) | Potency (PA-1) | Potency (SKOV3) | Potency (Tov-21-G) | Potency (Tov112D)

Cc1cc(Nc2nc(NC(C)c3ncc(F)cn3)ncc2Cl)n[nH]1 (stereo unspecified)
inactive: Potency (C33A) | Potency (CAOV3) | Potency (CASKI) | Potency (Es-2) | Potency (HeLa) | Potency (Hek293T) | Potency (JEG-3) | Potency (OV90) | Potency (PA-1) | Potency (SKOV3) | Potency (Tov-21-G) | Potency (Tov112D)

O=C1CC2(CCCC2)[C@H](O)C(=O)N1CCCCN1CCN(c2ncccn2)CC1
inactive: Potency (C33A) | Potency (CAOV3) | Potency (CASKI) | Potency (Es-2) | Potency (HeLa) | Potency (Hek293T) | Potency (JEG-3) | Potency (OV90) | Potency (PA-1) | Potency (SKOV3) | Potency (Tov-21-G) | Potency (Tov112D)

COC(=O)c1cc(OC)c(O[C@@H]2O[C@@H](C)[C@H](O)[C@@H](O)[C@H]2O)c(OC)c1
inactive: Potency (C33A) | Potency (CAOV3) | Potency (CASKI) | Potency (Es-2) | Potency (HeLa) | Potency (Hek293T) | Potency (JEG-3) | Potency (OV90) | Potency (PA-1) | Potency (SKOV3) | Potency (Tov-21-G) | Potency (Tov112D)

C=C1C[C@]23C[C@H]1CC[C@H]2[C@]1(C)CCC[C@@](C)(C(=O)O)[C@H]1[C@@H]3C(=O)O
inactive: Potency (C33A) | Potency (CAOV3) | Potency (CASKI) | Potency (Es-2) | Potency (HeLa) | Potency (Hek293T) | Potency (JEG-3) | Potency (OV90) | Potency (PA-1) | Potency (SKOV3) | Potency (Tov-21-G) | Potency (Tov112D)

C[C@@]12C[C@]3(O)O[C@H](O1)[C@]1(COC(=O)c4ccccc4)[C@H]3C[C@@]12O[C@@H]1O[C@H](CO)[C@@H](O)[C@H](O)[C@H]1O
inactive: Potency (C33A) | Potency (CAOV3) | Potency (CASKI) | Potency (Es-2) | Potency (HeLa) | Potency (Hek293T) | Potency (JEG-3) | Potency (OV90) | Potency (PA-1) | Potency (SKOV3) | Potency (Tov-21-G) | Potency (Tov112D)

CC(C)(C)C(=O)CN1C(=O)[C@H](NC(=O)Nc2cccc(C(=O)O)c2)CN(C2CCCCC2)c2ccccc21
inactive: Potency (C33A) | Potency (CAOV3) | Potency (CASKI) | Potency (Es-2) | Potency (HeLa) | Potency (Hek293T) | Potency (JEG-3) | Potency (OV90) | Potency (PA-1) | Potency (SKOV3) | Potency (Tov-21-G) | Potency (Tov112D)

CC1C=CC2CCCCC2C1CCC1CC(O)CC(=O)O1 (stereo unspecified)
inactive: Potency (C33A) | Potency (CAOV3) | Potency (CASKI) | Potency (Es-2) | Potency (HeLa) | Potency (Hek293T) | Potency (JEG-3) | Potency (OV90) | Potency (PA-1) | Potency (SKOV3) | Potency (Tov-21-G) | Potency (Tov112D)

CC1=C(CCC(C)O[C@@H]2O[C@H](CO)[C@@H](O)[C@H](O)[C@H]2O)C(C)(C)CCC1=O (stereo partly specified)
inactive: Potency (C33A) | Potency (CAOV3) | Potency (CASKI) | Potency (Es-2) | Potency (HeLa) | Potency (Hek293T) | Potency (JEG-3) | Potency (OV90) | Potency (PA-1) | Potency (SKOV3) | Potency (Tov-21-G) | Potency (Tov112D)

CCC(Nc1ncnc2nc[nH]c12)c1nc2cccc(F)c2c(=O)n1-c1ccccc1 (stereo unspecified)
inactive: Potency (C33A) | Potency (CAOV3) | Potency (CASKI) | Potency (Es-2) | Potency (HeLa) | Potency (Hek293T) | Potency (JEG-3) | Potency (OV90) | Potency (PA-1) | Potency (SKOV3) | Potency (Tov-21-G) | Potency (Tov112D)

COC(=O)C[C@H]1C(C)(C)[C@H](OC(=O)C(C)C)[C@@]2(O)C(=O)[C@]1(C)C1CC[C@]3(C)C(CC(=O)O[C@H]3c3ccoc3)[C@]13O[C@@H]32 (stereo partly specified)
inactive: Potency (C33A) | Potency (CAOV3) | Potency (CASKI) | Potency (Es-2) | Potency (HeLa) | Potency (Hek293T) | Potency (JEG-3) | Potency (OV90) | Potency (PA-1) | Potency (SKOV3) | Potency (Tov-21-G) | Potency (Tov112D)
